# This excerpt belongs to a sample that is enriched for hits.
# DT40 TDP1 no CPT = qHTS for Inhibitors of human tyrosyl-DNA phosphodiesterase 1 (TDP1): qHTS in cells in absence of CPT; DT40 Tdp1-/- hTDP1 cells, no CPT, ATP luminescence, 48 h; Potency, µM (titrated, usually from 46.2 µM), most hits filed as inhibitors; actives 15% (n = 420,000); note: nearly all actives have a fitted effect of over 55% in size
#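 Seeded 400 DT40-hTDP1 cells/well (vehicle DMSO, no 20 nM CPT); pinned compounds; ≥48 hr at 37 °C; CellTiter-Glo luminescence as viability measure.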
# 12-LOX inh = ALOX12 (human) lipoxygenase inhibition | Potency, µM (titrated, usually from 108 µM), most hits filed as inhibitors | P18054 | purified 12hLO, xylenol orange hydroperoxide absorbance | actives 1.1% (n = 580,000)
# Target sequence (P18054 whole entry, looked up): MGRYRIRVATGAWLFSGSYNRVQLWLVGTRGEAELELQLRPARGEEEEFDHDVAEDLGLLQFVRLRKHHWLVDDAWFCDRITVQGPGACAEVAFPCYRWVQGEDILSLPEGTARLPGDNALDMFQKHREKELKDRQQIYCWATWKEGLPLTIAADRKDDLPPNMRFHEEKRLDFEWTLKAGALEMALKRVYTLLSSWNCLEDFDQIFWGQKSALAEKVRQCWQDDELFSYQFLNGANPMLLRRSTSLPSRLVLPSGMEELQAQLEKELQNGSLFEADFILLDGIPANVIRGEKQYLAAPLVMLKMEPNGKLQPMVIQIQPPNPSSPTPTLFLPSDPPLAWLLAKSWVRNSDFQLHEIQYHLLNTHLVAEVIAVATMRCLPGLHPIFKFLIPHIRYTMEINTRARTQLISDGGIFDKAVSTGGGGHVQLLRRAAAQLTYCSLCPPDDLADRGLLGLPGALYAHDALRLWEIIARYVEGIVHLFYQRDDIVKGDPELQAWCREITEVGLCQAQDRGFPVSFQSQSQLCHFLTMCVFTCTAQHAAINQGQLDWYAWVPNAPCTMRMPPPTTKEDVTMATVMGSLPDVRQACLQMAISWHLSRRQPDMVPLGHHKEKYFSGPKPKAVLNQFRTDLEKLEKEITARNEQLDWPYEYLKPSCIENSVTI
#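 Hydroperoxide product was detected by ferrous iron/xylenol orange as the 573 to 405 nm absorbance ratio. Arachidonic acid at 40 uM (final) was turned over for 30 min at room temperature by 150 nM human 12hLO, pH 7.0 Hepes buffer, after 15 min compound preincubation.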
# IL1B secr inh = inflammasome signaling inhibition, IL-1 beta readout | THP-1 LPS/ATP IL-1B secretion, AlphaLISA, 16 h; active compounds read low | activity change, % at 57.5 µM | actives 4.7% (n = 360,000); in the data active = activity change below about -50%; inconclusive = mostly about -30% to -49%
#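 Secreted IL-1B measured by AlphaLISA bead assay after 16 h compound exposure of THP-1 cells; compounds (final up to 57.5 uM) added 1 h before LPS (250 ng/mL) and ATP (1.25 mM) stimulation; lower signal means less secretion.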
# HT1080-NT tox = kills 2HG-producing HT-1080-NT fibrosarcoma cells; HT-1080-NT fibrosarcoma viability, CellTiter-Glo ATP luminescence, 48 h; Potency, µM (titrated, usually from 46.1 µM), hits mostly cytotoxic; actives 1.6% (n = 360,000);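 note: NT is the 2HG producing partner of a matched IDH1 knockdown line; nearly all actives have a fitted effect of over 55% in size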
#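 Toxicity toward the 2HG-producing NT line was scored as %Activity, normalised to DMSO and no-cell wells, from CellTiter-Glo luminescence after 48 hours' treatment.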
# TDP1 cell CPT = growth inhibition of DT40 Tdp1-/-;hTDP1 cells with camptothecin (screen for TDP1 inhibitors); chicken DT40 Tdp1-/-;hTDP1 cells + 20 nM CPT, ATP luminescence, 48 h; Potency, µM (highest dose often 46.2 µM), most hits filed as inhibitors; actives 12% (n = 420,000); note: nearly all actives have a fitted effect of over 55% in size
#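 Cell growth measured by CellTiter-Glo luminescence after a minimum 48 h, 37 C compound exposure with 20 nM CPT in Tdp1-knockout DT40 cells stably expressing hTDP1, seeded 400/well; qHTS titration format.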
# HT1080 IDH1KD tx = HT-1080 IDH1 knockdown cell toxicity (counter line). HT-1080 IDH1 knockdown viability, ATP luminescence, 48 h. Potency, µM (top dose mostly 46.1 µM), most hits filed as cytotoxic. actives 2% (n = 360,000)
#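 Luminescent ATP read-out (CellTiter-Glo, 10 min at room temperature) after 48 h compound exposure at 37 °C gave viability of IDH1-knockdown HT-1080 cells. Activity was normalised to DMSO and cell-free wells, then fitted as concentration-response curves.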
# A number is an active result; 0 = inactive; ? = inconclusive; - = no result shown; ! = not confirmed by another sample; [ ] = dose if it differs, or a comment. Unless noted, calls come from the whole dose curve; as a rule, active = well fitted curve in the direction sought with a large enough effect; inconclusive = small, poorly fitted or top-dose-only effect, or another doubt; inactive = no such curve, though single readings can be large; an effect the other way counts as inactive or inconclusive.
SMILES,DT40 TDP1 no CPT,12-LOX inh,IL1B secr inh,HT1080-NT tox,TDP1 cell CPT,HT1080 IDH1KD tx
CSc1ncnc2c1ncn2CCCNCc1cccc2ccccc12,?,0,0,0,0,0
c1cc2c(cc1CN1CCCC1)CNCCO2,-,0,-,-,-,-
Cn1ncc2c(=O)[nH]c(N)nc21,0,0,0,0,0,0
Cc1cccc(NC(=O)CSc2cn(CC(=O)N3CCC(C)CC3)c3ccccc23)c1C,9.2µM,0,-,-,23µM,-
Cc1ccc(C)c(N(C)S(=O)(=O)c2ccc3[nH]cc(C(=O)NCCN4CCOCC4)c(=O)c3c2)c1,?,0,-63,0,0,0
ON(CCc1ccccn1)Cc1ccccc1,0,?,0,0,0,0
NS(=O)(=O)c1ccc(CCNC(=O)c2ccc(C#CC3(O)CCCCC3)cc2)cc1,2.6µM,0,0,?,21µM,?
Cc1c(-c2ccccc2)oc2c(C(=O)N3CCN(Cc4ccccc4)CC3)cccc2c1=O,-,0,-,-,-,-
COc1ccc(CN(C(=O)Nc2cccc(Cl)c2)c2ccccn2)cc1OC,13µM,0,-,-,?,-
O=C(CN1CCOCC1)Nc1ccc(NC(=O)c2nc(-c3ccccc3)n(-c3ccccc3)n2)cc1,-,0,-,-,-,-
Cc1cccc(CN2CCN(C(c3ccccc3)c3ccc(Cl)cc3)CC2)c1 (configuration not stated),7.3µM,?,0,?,?,?
Cc1ccc(C(=O)NNC(=O)c2ccc(S(=O)(=O)N3CCCCC3)cc2)cc1,23.1µM,0,0,0,5.17µM,?
CC(C)CC1C(=O)N(Cc2cn(CCC3OCCCO3)nn2)CCS(=O)(=O)N1Cc1ccc(-c2cccc(CO)c2)cc1 (configuration not stated),?,?,0,0,0,0
COc1ccc2c(c1)c(C)cc[n+]2Cc1ccccc1,1.64µM,0,0,14.6µM,2.59µM,23.1µM
Cc1noc([C@@H]2CN(C(=O)CCCc3nc4ccccc4s3)C[C@H]2C(N)=O)n1,-,0,-,-,-,-
COc1ccc2ccc(OCc3nc(C(=O)N(C)CC4COCCO4)co3)cc2c1 (configuration not stated),-,0,-,-,-,-
Nc1nc(N)c2ncn(C3C=CC(CO)C3)c2n1 (configuration not stated),9.2µM,?,0,0,6.5µM,0
Cc1ccccc1OCCCCn1c(C2CC(=O)N(c3ccccc3Cl)C2)nc2ccccc21 (configuration not stated),0,?,-,-,?,-
Cc1ccc(NC(=O)CN(C)Cc2nc3ccccc3c(=O)[nH]2)c(Br)c1,20.6µM,0,?,0,0,0[9.24 µM]
C=C(CC)C(=O)c1ccc(OCC(=O)O)c(Cl)c1Cl,18µM,0,-94,18µM,17µM,23µM
O=C(CN(c1ccc(F)cc1)S(=O)(=O)c1ccccc1)NCc1ccco1,?,0,0,0,0,0
CC(Sc1nnc(C2CC2)n1C1CC1)C(=O)Nc1ccnn1C(C)C (configuration not stated),-,0,-,-,-,-
CCc1cccc2c(C(=O)CN3CCC(C(=O)N4CCCCCC4)CC3)c[nH]c12,-,0,-,-,-,-
Cc1onc(-c2ccccc2Cl)c1C(=O)Nc1ccc(C(N)=O)cc1,-,0,-,-,-,-
Cc1cccc2cc3c(NC(=O)c4ccccn4)nn(C)c3nc12,9.2µM,0,0,?,?,?
SMILES,DT40 TDP1 no CPT,12-LOX inh,IL1B secr inh,HT1080-NT tox,TDP1 cell CPT,HT1080 IDH1KD tx
COCCNC(=O)C1CC(c2cccc(OC)c2)=NO1 (configuration not stated),?,0,0,0,0,0
COC(=O)c1cc2c(ccn2-c2ccc(F)cc2)n1Cc1cccc(OC)c1,16µM,0,0,0,7.3µM,?
Cc1[nH]c2ccccc2c1C1(O)C(=O)N(Cc2ccccc2Cl)c2ccccc21 (configuration not stated),5.2µM,0,-,-,5.8µM,-
CCCc1nc2ccccc2n2c(-c3ccc(C)cc3)c3c(=O)n(C)c(=O)n(C)c3c12,26µM,?,-,-,23µM,-
C[C@H]1COc2cccc(N(C)CCO)c2S(=O)(=O)N1,0,0,0,0,0,0
CNc1ccc(-c2cccc([N+](=O)[O-])c2)cn1,?,0,0,0,?,0
CCOc1ccccc1N1CCN(C(=S)NC(=O)C23CC4CC(CC(C4)C2)C3)CC1,16.4µM,?,0,0,18.4µM,0
COc1cccc(NC(=O)CCC2CCN(C(=O)Cc3cccc(F)c3)CC2)c1,15µM,0,0,0,?,0
COc1ccc(N2CCN(C(c3ccccc3OC)c3nnnn3C3CCCC3)CC2)cc1 (configuration not stated),21µM,?,?,0,23µM,0
CCC(CO)Oc1cc(NCc2ccc(C(C)(C)C)cc2)c2ncn(C(C)C)c2c1 (configuration not stated),14.6µM,0,0,?,13µM,?
CN(C)C(=O)c1cccc(-c2cnc3c(NC=O)cc(-c4ccccc4Cl)cn23)c1,5.2µM,0,-53,0,2.6µM,?
Cc1cccc(NC(=O)Cn2c(=O)nc(-c3ccccc3)c3ccccc32)c1C,21µM,0,-,-,?,-
COc1ccc(C)cc1NC(=O)NCc1ccc2c(c1)CCN2C(=O)c1ccccc1,20.6µM,0,-,-,23.1µM,-
CC(=O)Nc1ccc(C(=O)Nc2ccc3c(c2)N(C2CCCC2)C(=O)c2ccccc2S3)cc1,16.4µM,0,-,-,20.6µM,-
Cc1cc(C)cc(NS(=O)(=O)c2ccc(NC(=S)NC(=O)c3cccs3)cc2)c1,18µM,?,?,?,21µM,?
CCCN1CCN(C(=O)c2cc(COc3ccc(F)cc3F)on2)CC1,?,0,0,0,?,0
Cc1nnc(NC(=O)CCSc2ccccc2)s1,0,0,0,0,0,0
C(=C\c1ccccc1)/CN1CCN(C(c2ccccc2)c2nnnn2-c2ccc3c(c2)OCCO3)CC1 (configuration not stated),?,?,0,?,?,?
O=[N+]([O-])c1cc2no[n+]([O-])c2cc1N1CCCCC1,0.92µM,?,-78,0,0.58µM,0
CC1CN(S(=O)(=O)c2ccc(C(=O)N(CCCN(C)C)c3nc4c(Cl)cccc4s3)cc2)CC(C)O1 (configuration not stated),0,0,-53.8,0,0,0
OC(c1cc2n(n1)CCN(c1ncc(C(F)(F)F)cc1Cl)C2)C1CC1 (configuration not stated),-,0,-,-,-,-
Cc1nn(C)cc1C(C)NC(=O)c1cc(COc2c(F)cccc2F)on1 (configuration not stated),0,0,0,0,0,0
O=C(OCC1CCCO1)c1ccc2c(c1)N(Cc1ccccc1F)C(=O)c1ccccc1S2(=O)=O (configuration not stated),0,0,-,-,0,-
